The panel holds about 83,000 compounds, 20% with a hit somewhere; the sample as a whole holds those more often.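 Single-dose data. Exposure time 48 hours. Values below 10 considered active.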 Unmarked numbers belong to inactive results.

In the assay the test system is KM12 colon. Description: NCI-60 one-dose screen, 48 h (100 = growth as untreated, 0 = no growth, -100 = all killed). The following applies: 10 µM unless noted.
Regarding `O=C1CC2c3cc(-c4cc5ccccc5o4)ccc3CCN2C(=O)N1c1ccccc1` (centres undefined), the growth is 101%.

Consider `COc1cccc(-c2ccc3c(c2)C2CCN(Cc4ccccc4)C3C2)c1` (centres undefined), for which the growth was 56.7%.

For the compound `CCCCCCCCCCCCSC1=CC(=O)C=CC1=O`, the growth is 48.9%.

As to `COc1cc(/C=C/C(=O)C2=C(/C=C/c3ccc(O)c(OC)c3)NC(=O)NC2c2ccc(O)c(OC)c2)ccc1O` (centres undefined), the growth was 101%.

Consider `CCOC(=O)c1c(Cl)c2c(n1Cc1ccc(OC)cc1)-c1oncc1CCC2`, for which the growth was 96.8%.

On to `Cc1nc2cc(Nc3nc(N4CCCCC4)nc(N4CCOCC4)n3)ccc2n1Cc1ccccc1`, for which the growth is 18.3%.

On to `COc1ccc(C2CC(c3cc(OC)c(OC)c(OC)c3)=NN2c2ccc(S(N)(=O)=O)cc2)cc1` (centres undefined), for which the growth was 63.5%.

For the compound `Brc1ccccc1Nc1ccc2nnc(-c3ccncc3)n2n1`, the growth is 94.1%.

As for `Brc1ccc(SCN(CSc2ccc(Br)cc2)Cc2ccccc2)cc1`, the growth was 43.2%.

(Values after PubChem BioAssay (NCI).)
